Values joined by “and” are separate entries in the source; they are usually repeats but may differ in a detail not shown here. Identical values can stand only once. Results filed as inconclusive are left out. Where a call stands in place of a potency, no number is given. Some compounds were tested as several samples or in several runs, with calls that do not always agree. Active and inactive are the calls of the source. Unless noted, calls follow the shape of the dose curve; as a rule, active = well fitted curve in the direction sought with a large enough effect in the repeat runs; inconclusive = weak or mixed curves; inactive = no such curve, though single readings can be large; an effect the other way counts as inactive or inconclusive.
How the values were obtained:
[1] = qHTS assay to test for compound auto fluorescence at 535 nm (green) in HEK293 cells (AID 720680)
[2] = qHTS assay to test for compound auto fluorescence at 460 nm (blue) in HEK293 cell free culture (AID 720681)
Outline: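 Compounds were added to cell-free DMEM with 10% FBS and fluorescence read directly. The blue channel used 405 nm excitation and 460 nm emission, with triamterene as the reference fluorophore.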

[3] = qHTS assay to test for compound auto fluorescence at 535 nm (green) in HEK293 cell free culture (AID 720682)
Outline: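 Each library compound, or DMSO control, is added by pintool to medium alone, comprising DMEM and 10% FBS. Emission at 535 nm following 485 nm excitation is quantified against fluorescein.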

[4] = qHTS assay to test for compound auto fluorescence at 590 nm (red) in HEK293 cell free culture (AID 720683)
Outline: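 Cell-free wells of DMEM with 10% FBS received compound, and intrinsic fluorescence was read at excitation/emission 540/590 nm. Values expressed as equivalence to Rose Bengal sodium.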

[5] = qHTS assay to test for compound auto fluorescence at 590 nm (red) in HepG2 cell free culture (AID 720684)
Outline: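 Rose Bengal sodium served as the reference for red signal. Test compounds were dispensed into serum-containing MEM (10% FBS) without cells, and plates were read at 540/590 nm.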

[6] = qHTS assay to test for compound auto fluorescence at 460 nm (blue) in HepG2 cells (AID 720687); also: potency is read from the fitted curve at half-maximal effect
Outline: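 HepG2 cells in MEM with 10% FBS, attached overnight at 37 C, were exposed to compound or DMSO for 1 hr at 37 C, 5% CO2. Blue fluorescence was read at 405/460 nm, with triamterene as reference fluorophore.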

[7] = target: Glucocorticoid receptor (Homo sapiens) (UniProt P04150); assay: qHTS assay to identify small molecule agonists of the glucocorticoid receptor (GR) signaling pathway (AID 720691; active = well fitted activation curve with a large enough effect in the signal ratio in the repeat runs, not every such curve was filed as active; the % refers to the signal ratio); conditions: GR-bla HeLa, beta-lactamase reporter ratio, 18 h; activation: at 62.4 µM (top of the series)
Chain of Glucocorticoid receptor (Homo sapiens) (P04150 whole entry, looked up): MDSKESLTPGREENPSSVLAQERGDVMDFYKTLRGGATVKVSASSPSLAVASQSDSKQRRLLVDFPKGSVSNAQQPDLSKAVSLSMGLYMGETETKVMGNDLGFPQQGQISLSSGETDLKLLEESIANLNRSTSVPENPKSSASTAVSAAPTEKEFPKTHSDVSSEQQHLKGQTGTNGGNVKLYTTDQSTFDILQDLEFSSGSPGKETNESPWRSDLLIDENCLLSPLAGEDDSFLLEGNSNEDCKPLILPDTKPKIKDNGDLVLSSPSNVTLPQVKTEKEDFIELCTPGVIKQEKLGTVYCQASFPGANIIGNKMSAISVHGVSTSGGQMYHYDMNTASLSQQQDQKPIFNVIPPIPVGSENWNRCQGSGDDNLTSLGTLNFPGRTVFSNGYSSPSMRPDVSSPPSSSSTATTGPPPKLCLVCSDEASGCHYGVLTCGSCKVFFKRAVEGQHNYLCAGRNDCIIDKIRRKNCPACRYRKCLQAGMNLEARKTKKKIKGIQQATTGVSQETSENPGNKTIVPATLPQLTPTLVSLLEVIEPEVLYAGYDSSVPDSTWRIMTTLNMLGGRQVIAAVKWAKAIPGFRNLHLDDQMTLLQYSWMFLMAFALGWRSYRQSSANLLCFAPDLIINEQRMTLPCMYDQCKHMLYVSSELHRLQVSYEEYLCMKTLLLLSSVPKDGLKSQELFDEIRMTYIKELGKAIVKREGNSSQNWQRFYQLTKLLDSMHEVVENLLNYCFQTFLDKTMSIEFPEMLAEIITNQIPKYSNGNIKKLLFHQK
Outline: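 Steps: seed GR-bla HeLa cells, incubate 4 h at 37 C/5% CO2; pin-transfer DMSO-dissolved compounds; incubate 18 h at 37 C; add LiveBLAzer B/G FRET substrate; after 2 h at room temperature, measure fluorescence.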

[8] = target: Glucocorticoid receptor (Homo sapiens) (UniProt P04150); assay: qHTS assay to identify small molecule antagonists of the glucocorticoid receptor (GR) signaling pathway (AID 720692; active = well fitted inhibition curve with a large enough effect in the signal ratio in the repeat runs, not every such curve was filed as active; the % refers to the signal ratio; also: potency is read from the fitted curve at half-maximal effect)
Outline: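 Antagonism was scored as loss of dexamethasone-driven (5 nM final) reporter signal in HeLa cells bearing a glucocorticoid response element–beta-lactamase construct, after 18 h compound exposure at 37 C and 2 h FRET substrate loading.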

[9] = qHTS assay to identify small molecule antagonists of the glucocorticoid receptor (GR) signaling pathway - cell viability counter screen (AID 720693); also: nearly all actives have a fitted effect of over 55% in size; also: potency is read from the fitted curve at half-maximal effect
[10] = qHTS assay for identifying genotoxic compounds that show differential cytotoxicity against isogenic chicken DT40 cell lines with known DNA damage response pathways - wild type cell line (AID 743012); also: nearly all actives have a fitted effect of over 60% in size; also: potency is read from the fitted curve at half-maximal effect
Outline: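 Cytotoxicity in repair-proficient parental chicken DT40 cells serves as the comparator for Rad54/Ku70- and Rev3-deficient lines. Cells were exposed to compounds for 40 h at 37 C/5% CO2, and ATP-based luminescence (CellTiter-Glo) measured viability.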

[11] = qHTS assay for identifying genotoxic compounds that show differential cytotoxicity against isogenic chicken DT40 cell lines with known DNA damage response pathways - Rev3 mutant cell line (AID 743014); also: nearly all actives have a fitted effect of over 55% in size; also: potency is read from the fitted curve at half-maximal effect
[12] = qHTS assay for identifying genotoxic compounds that show differential cytotoxicity against isogenic chicken DT40 cell lines with known DNA damage response pathways - Rad54/Ku70 mutant cell line (AID 743015); also: nearly all actives have a fitted effect of over 60% in size; also: potency is read from the fitted curve at half-maximal effect
[13] = qHTS assay to identify small molecule antagonists of the androgen receptor (AR) signaling pathway - cell viability counter screen (AID 743033; also: nearly all actives have a fitted effect of over 45% in size; also: potency is read from the fitted curve at half-maximal effect)
[14] = target: Androgen receptor (Homo sapiens) (UniProt P10275); assay: qHTS assay to identify small molecule agonists of the androgen receptor (AR) signaling pathway using the MDA cell line (AID 743040; also: nearly all actives have a fitted effect of over 20% in size)
Chain of Androgen receptor (Homo sapiens) (P10275 whole entry, looked up): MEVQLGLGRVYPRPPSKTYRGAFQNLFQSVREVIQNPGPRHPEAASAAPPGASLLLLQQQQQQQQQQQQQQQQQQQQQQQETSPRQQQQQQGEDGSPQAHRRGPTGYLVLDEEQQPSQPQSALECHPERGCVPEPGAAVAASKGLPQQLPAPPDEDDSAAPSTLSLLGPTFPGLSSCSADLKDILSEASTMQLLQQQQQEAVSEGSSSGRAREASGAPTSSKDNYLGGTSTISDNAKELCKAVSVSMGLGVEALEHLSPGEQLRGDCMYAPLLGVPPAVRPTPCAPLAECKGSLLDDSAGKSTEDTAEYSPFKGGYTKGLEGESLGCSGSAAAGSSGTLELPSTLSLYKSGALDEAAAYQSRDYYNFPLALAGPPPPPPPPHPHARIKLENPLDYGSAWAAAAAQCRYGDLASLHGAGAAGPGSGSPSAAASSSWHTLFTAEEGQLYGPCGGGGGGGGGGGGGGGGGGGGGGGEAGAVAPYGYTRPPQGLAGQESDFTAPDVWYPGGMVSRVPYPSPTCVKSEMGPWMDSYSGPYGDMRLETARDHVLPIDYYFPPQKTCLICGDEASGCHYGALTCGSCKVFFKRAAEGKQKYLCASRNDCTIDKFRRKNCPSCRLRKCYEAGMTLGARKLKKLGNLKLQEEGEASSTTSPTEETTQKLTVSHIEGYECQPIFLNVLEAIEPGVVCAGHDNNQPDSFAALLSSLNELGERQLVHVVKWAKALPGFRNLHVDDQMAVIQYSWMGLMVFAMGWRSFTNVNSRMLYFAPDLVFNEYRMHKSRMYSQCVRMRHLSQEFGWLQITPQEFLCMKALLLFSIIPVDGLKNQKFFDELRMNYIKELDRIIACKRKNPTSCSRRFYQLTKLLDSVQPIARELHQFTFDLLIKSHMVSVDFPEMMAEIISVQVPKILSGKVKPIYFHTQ
Outline: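 Luciferase read-out, ONE-Glo, 30 min RT. Cells: MDA-kb2 AR-luc, MMTV promoter with AR and GR response elements. Compound exposure 16 h, 37C, 0% CO2, after 5 h pre-incubation. qHTS agonist mode.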

[15] = qHTS assay to identify small molecule antagonists of the androgen receptor (AR) signaling pathway using the MDA cell line - cell viability counter screen (AID 743041; also: nearly all actives have a fitted effect of over 45% in size)
Outline: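 Cytotoxicity counter screen: MDA-kb2 AR-luc cells, compound + R1881, 16 h, 37C, 0% CO2; CellTiter-Fluor added at 15.5 h, fluorescence read after 30 min.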

[16] = target: Androgen receptor (Homo sapiens) (UniProt P10275); assay: qHTS assay to identify small molecule antagonists of the androgen receptor (AR) signaling pathway using the MDA cell line (AID 743042; also: nearly all actives have a fitted effect of over 55% in size; also: potency is read from the fitted curve at half-maximal effect)
Outline: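 MDA-kb2 breast carcinoma cells carrying MMTV-luciferase (AR/GR responsive) were co-treated with compounds and the agonist R1881 for 16 h at 37C. Inhibition read as ONE-Glo luminescence; CellTiter-Fluor fluorescence measured in parallel for cytotoxicity.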

[17] = qHTS assay to test for compound auto fluorescence at 460 nm (blue) in HepG2 cell free culture (AID 720685)
Outline: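 Cell-free plates of MEM plus 10% FBS received 23 nL compound or DMSO vehicle; blue-channel (405/460 nm) intensity scored against triamterene as reference fluorophore.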

[18] = qHTS assay to test for compound auto fluorescence at 535 nm (green) in HepG2 cell free culture (AID 720686)
[19] = target: Androgen receptor (Homo sapiens) (UniProt P10275); assay: qHTS assay to identify small molecule agonists of the androgen receptor (AR) signaling pathway (AID 743036; active = well fitted activation curve with a large enough effect in the signal ratio in the repeat runs, with a control signal flat, not every such curve was filed as active; the % refers to the signal ratio)
Outline: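 Following a 4 h settling period, AR-UAS-bla HEK293 cells were dosed with compounds for 16 h at 37C. A 2 h room-temperature incubation with LiveBLAzer B/G FRET substrate preceded the fluorescence measurement.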

[20] = target: Androgen receptor (Homo sapiens) (UniProt P10275); assay: qHTS assay to identify small molecule antagonists of the androgen receptor (AR) signaling pathway (AID 743035; active = well fitted inhibition curve with a large enough effect in the signal ratio in the repeat runs, not every such curve was filed as active; the % refers to the signal ratio; also: potency is read from the fitted curve at half-maximal effect)
Outline: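 Steps: seed AR-UAS-bla GripTite HEK293 cells, incubate 4 h at 37C; pin in test compound, then add agonist R1881; incubate 16 h at 37C; add LiveBLAzer B/G FRET substrate, 2 h at room temperature; read fluorescence.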
Tags tell the direction and shape of the fitted curve or compound fluorescence and quenching.

| SMILES | outcome [1] | Potency [2] | outcome [3] | outcome [4] | outcome [5] | Potency [6] | Potency [7] | Potency [8] | Potency [9] | Potency [10] | Potency [11] | Potency [12] | Potency [13] | Potency [14] | Potency [15] | Potency [16] | Potency [17] | Potency [18] | Potency [19] | Potency [20] |
| --- | --- | --- | --- | --- | --- | --- | --- | --- | --- | --- | --- | --- | --- | --- | --- | --- | --- | --- | --- | --- |
| COc1cc(/C=C/C(=O)CC(=O)/C=C/c2ccc(O)c(OC)c2)ccc1O | inactive | inactive | inactive | inactive | inactive | 39.8 µM [fluorescent] (active) | inactive | 23.9 µM (active) and inactive | inactive | 8.41 µM (active) and 21.1 µM (active) and 17.3 µM (active) | 11.9 µM (active) and 12.3 µM (active) | 10.6 µM (active) and 26.6 µM (active) and 10.9 µM (active) | inactive and 43.9 µM (active) | inactive | inactive | 26.6 µM (active) and inactive and 13.8 µM (active) | – | – | – | – |
| COc1ccc([C@@H]2CC(=O)c3c(O)cc(O[C@@H]4O[C@H](CO[C@@H]5O[C@@H](C)[C@H](O)[C@@H](O)[C@H]5O)[C@@H](O)[C@H](O)[C@H]4O)cc3O2)cc1O | inactive | inactive | inactive | – | inactive | inactive | inactive | inactive | inactive | inactive | inactive | inactive | inactive | – | inactive | inactive | inactive | inactive | inactive | – |
| C=C1[C@@H]2CC[C@@H](C2)C1(C)C | inactive | inactive | inactive | inactive | – | inactive | inactive | inactive | inactive | inactive | inactive | inactive | inactive | – | – | – | inactive | inactive | – | – |
| CC(=O)Nc1ccc(OC(C)=O)cc1 | inactive | inactive | inactive | – | inactive | inactive | inactive | inactive | inactive | inactive | inactive | inactive | inactive | – | inactive | – | inactive | inactive | – | – |
| CN1C(=O)C[C@@H](C(=O)N[C@@H](Cc2cnc[nH]2)C(=O)N2CCC[C@H]2C(N)=O)NC1=O | inactive | inactive | inactive | inactive | – | – | – | – | inactive | inactive | inactive | inactive | – | – | inactive | – | inactive | inactive | – | – |
| CC(C)OC(=O)Nc1ccc2nc(-c3cscn3)[nH]c2c1 | inactive | inactive | inactive | inactive | – | inactive | – | – | inactive | 1.68 µM (active) | 1.88 µM (active) | 2370 nM (active) | inactive | inactive | inactive | inactive | inactive | inactive | – | 4.25 µM (active) |
| NS(=O)(=O)c1cc(Cl)c(Cl)c(S(N)(=O)=O)c1 | inactive | inactive | inactive | inactive | – | – | inactive | inactive | inactive | inactive | inactive | inactive | – | – | inactive | – | inactive | inactive | – | – |
| CNCCC=C1c2ccccc2CCc2ccccc21 | inactive | inactive | inactive | inactive | – | inactive | – | inactive | – | 6.68 µM (active) | 11.9 µM (active) | 11900 nM (active) | – | – | – | – | – | – | – | – |
| NC(=O)[C@H]1O[C@@H](O)[C@H](O)[C@@H](O)[C@@H]1O | inactive | inactive | inactive | inactive | inactive | – | inactive | inactive | inactive | inactive | inactive | inactive | inactive | – | inactive | – | – | inactive | – | – |
| CCC(C)(C)c1ccc(CC(C)CN2C[C@@H](C)O[C@@H](C)C2)cc1 (some centres not stated) | inactive | inactive | inactive | inactive | – | inactive | – | – | – | 0.841 µM (active) | 0.668 µM (active) | 841 nM (active) | inactive | – | – | – | inactive | inactive | – | – |
| COc1c(O)cc2c(c1O)[C@@H]1O[C@H](CO)[C@@H](O)[C@H](O)[C@H]1OC2=O | inactive | inactive | inactive | – | inactive | inactive | inactive | inactive | inactive | inactive | inactive | inactive | inactive | inactive | inactive | inactive | inactive | inactive | – | inactive |
| O=C(O)c1ccc(NC2OC[C@@H](O)[C@H](O)[C@H]2O)cc1 (some centres not stated) | inactive | inactive | inactive | inactive | – | inactive | inactive | – | inactive | – | – | inactive | inactive | – | inactive | – | inactive | inactive | – | – |
| CN1CC[C@H](c2c(O)cc(O)c3c(=O)cc(-c4ccccc4Cl)oc23)[C@H](O)C1 | inactive | inactive | inactive | inactive | – | inactive | – | 674 nM (active) | 601 nM (active) | 0.106 µM (active) | 0.15 µM (active) | 150 nM (active) | – | – | inactive | 106 nM (active) | inactive | inactive | – | – |
| CCCCCCCCCC(=O)NO | inactive | inactive | inactive | inactive | – | inactive | – | – | inactive | – | – | inactive | inactive | – | inactive | – | – | inactive | – | – |
| CC(C)COC(=O)OCN1C(=O)CN(CCN2CC(=O)N(COC(=O)OCC(C)C)C(=O)C2)CC1=O | inactive | inactive | inactive | inactive | – | inactive | inactive | inactive | inactive | – | inactive | 188 nM (active) | inactive | – | inactive | – | inactive | inactive | – | – |
| COC1[C@@H](O[C@@H]2O[C@H](C)[C@@H](O[C@H]3C[C@@](C)(O)[C@H](OC(=O)CC(C)C)[C@H](C)O3)[C@H](N(C)C)[C@H]2O)[C@@H](CC=O)C[C@@H](C)[C@@H](O)/C=C/C=C/C[C@@H](C)OC(=O)C[C@H]1OC(C)=O (some centres not stated) | inactive | inactive | inactive | inactive | – | inactive | inactive | inactive | inactive | – | inactive | inactive | – | – | inactive | – | inactive | inactive | – | – |
